# In PubChem BioAssay (NCATS):
# Results filed as inconclusive are left out. The source made the active and inactive calls. Calls come from the whole dose curve; as a rule, active = well fitted cell-killing curve with a large enough effect; inconclusive = small, poorly fitted or top-dose-only effect, or effect the other way; inactive = no such curve, though single readings can be large or run the other way. Peptide text beside a SMILES is read from it.
# Assay: Quantitative High-Throughput drug screen in 47 multiple myeloma cell lines against the NCATS MIPE library collection: MM1S_ATCC cell viability assay (AID 1918980); note: nearly all actives have a fitted effect of over 45% in size
# Details: MM1S myeloma viability, CellTiter-Glo ATP luminescence, 48 h; series mostly up to 45.8 µM
# Source text: PI: Beverly A. Mock Ph.D.
# Laboratory of Cancer Biology and Genetics,
# Center for Cancer Research, National Cancer Institute,
# National Institute of Health, Bethesda, Maryland
# Drug resistance and disease progression are common in multiple myeloma (MM) patients, underscoring the need for new therapeutic combinations. […] We hypothesized that effective combinations would reduce MYC expression and enhance p16 activity. […] These preclinical data identify potentially useful drug combinations for evaluation in drug-resistant MM and reveal potential mechanisms of combined drug sensitivity.
# Described herein is the primary MIPE qHTS used to cherrypick compounds. Validated compounds were then further tested for potential synergistic activiy.
# [1] Peat TJ, Gaikwad SM, Dubois W, Gyabaah-Kessie N, Zhang S, Gorjifard S, Phyo Z, Andres M, Hughitt VK, Simpson RM, Miller MA, Girvin AT, Taylor A, Williams D, D'Antonio N, Zhang Y, Rajagopalan A, Flietner E, Wilson K, Zhang X, Shinn P, Klumpp-Thomas C, McKnight C, Itkin Z, Chen L, Kazandijian D, Zhang J, Michalowski AM, Simmons JK, Keats J, Thomas CJ, Mock BA. Drug combinations identified by high-throughput screening promote cell cycle transition and upregulate Smad pathways in myeloma. Cancer Lett. 2023 Aug 1;568:216284. doi: 10.1016/j.canlet.2023.216284. Epub 2023 Jun 24. PMID: 37356470; PMCID: PMC10408729.
# SEQUENCE No. (e.g., 1, 2, 3, etc.); […] (e.g., Cells, Incubation, Reagent, etc.); VALUE and DESCRIPTION.
# 1; Cells; 5 uL; white, solid bottom 1536-well Greiner assay plate.
# 2; Compounds; 23 nL; Kalypsis pin tool (Wako USA) equipped with a 1536-well pin head to transfer to the assay plates.
# 3; Incubation; 48 hours; 37C incubation.
# 4; Reagent;5uL; CellTiter Glo (Promega).
# 5; Detector; 425V; Luminescence; Viewlux PerkinElmer.
# NOTES (numbers refer to Sequence numbers above)
# 1. The cell-based screening methods employed in this study were like those previously published. Briefly, the corresponding myeloma cell lines were screened in 1,536-well plates with 500 cells, 5-uL per well for inhibition of cell viability (assessed by measuring ATP levels with CellTiterGlo).
# 2. NCATS MIPE 4.0 library of approved and investigational drugs were added using the Kalypsis pin tool. Wells treated with DMSO only for 100% viability and media only for 0% viability were used as controls.
# 3. The assay plates were covered and incubated for 48 hours in a 37C, 5% CO2 incubator with controlled humidity.
# 4. After 48 hours, CellTilter-GloTM luminescent substrate mix (Promega) reagent was added to the assay plate and plates we incubated for 5 min at room temperature.
# 5. Signal was measured as median relative luminescence units on a ViewLux (PerkinElmer) multiplate reader.
# [1] Heske CM, Davis MI, Baumgart JT, Wilson K, Gormally MV, Chen L, Zhang X, Ceribelli M, Duveau DY, Guha R, Ferrer M, Arnaldez FI, Ji J, Tran HL, Zhang Y, Mendoza A, Helman LJ, Thomas CJ. Matrix Screen Identifies Synergistic Combination of PARP Inhibitors and Nicotinamide Phosphoribosyltransferase (NAMPT) Inhibitors in Ewing Sarcoma. Clin Cancer Res. 2017 Dec 1;23(23):7301-7311. doi: 10.1158/1078-0432.CCR-17-1121. Epub 2017 Sep 12. PMID: 28899971; PMCID: PMC6636827.
# Potency is the fitted concentration of half-maximal effect.
row,Compound,Potency
1,Cc1cc(Cl)ccc1OCCCC(=O)NO,1.18 µM (active)
2,Cc1cccc(CN2CCN(C(c3ccccc3)c3ccc(Cl)cc3)CC2)c1 (stereo not given),20.9 µM (active)
3,N=C(N=C(N)N)N1CCOCC1,10.5 µM (active)
4,CC(C)[N+]1(C)[C@@H]2CC[C@H]1CC(OC(=O)C(CO)c1ccccc1)C2 (stereo not given in full),inactive
5,CN(C)C(=O)COC(=O)Cc1ccc(OC(=O)c2ccc(N=C(N)N)cc2)cc1,11.8 µM (active)
6,COC(=O)C1=C(C)NC(C)=C(C(=O)OC(C)C)C1c1cccc2nonc12 (stereo not given),2.35 µM (active)
7,CN(C)c1ccc(O)c2c1C[C@H]1C[C@H]3[C@H](N(C)C)C(=O)C(C(N)=O)=C(O)[C@@]3(O)C(=O)C1=C2O,3.72 µM (active)
8,O=C(O)c1cccnc1Nc1cccc(C(F)(F)F)c1,inactive
9,O=C(O)c1cn(-c2ccc(F)cc2)c2cc(N3CCNCC3)c(F)cc2c1=O,20.9 µM (active)
10,N[C@@H](Cc1cc(I)c(Oc2cc(I)c(O)c(I)c2)c(I)c1)C(=O)O,inactive
11,Oc1ccc(OCc2ccccc2)cc1,inactive
12,O=C(OC1C[C@H]2CC[C@@H](C1)[N+]21CCCC1)C(O)(c1ccccc1)c1ccccc1 (stereo not given in full),inactive
13,CCC[C@@H]1C[C@@H](C(=O)N[C@@H]([C@H]2O[C@H](SC)[C@H](O)[C@@H](O)[C@H]2O)[C@@H](C)O)N(C)C1,inactive
14,CC(=O)NC[C@H]1CN(c2ccc(N3CCOCC3)c(F)c2)C(=O)O1,8.33 µM (active)
15,O=C(O)c1cccc(-c2noc(-c3ccccc3F)n2)c1,20.9 µM (active)
16,Nc1nc(OCc2ccccc2)c2[nH]cnc2n1,14.8 µM (active)
17,CCC1=C(C)CN(C(=O)NCCc2ccc(S(=O)(=O)NC(=O)NC3CCC(C)CC3)cc2)C1=O (stereo not given),inactive
18,Clc1ccc(C(Cn2ccnc2)OCc2ccc(Sc3ccccc3)cc2)c(Cl)c1 (stereo not given),18.7 µM (active)
19,Nc1nc(N)c(N=O)c(OCC2CCCCC2)n1,13.2 µM (active)
20,COc1ccc2cc([C@H](C)C(=O)O)ccc2c1,inactive

row,Compound,Potency
1,OC(CN1CCN(c2cccc(Cl)c2)CC1)C(c1ccccc1)c1ccccc1 (stereo not given),5.26 µM (active)
2,Cc1cccc(C)c1OCC(=O)N[C@@H](Cc1ccccc1)[C@@H](O)C[C@H](Cc1ccccc1)NC(=O)[C@H](C(C)C)N1CCCNC1=O,20.9 µM (active)
3,Cc1cccc(-c2[nH]ncc2-c2ccc3ncccc3n2)n1,14.8 µM (active)
4,O=Nc1c(-c2c(O)[nH]c3cc(Br)ccc23)[nH]c2ccccc12,11.8 µM (active)
5,CCCc1cc(=O)[nH]c(=S)[nH]1,2.64 µM (active)
6,Cc1cc(C2CCCCC2)n(O)c(=O)c1,0.935 µM (active)
7,CC(C)Oc1ccc2c(=O)c(-c3ccccc3)coc2c1,13.2 µM (active)
8,NNc1nncc2ccccc12,inactive
9,O=C1c2ccccc2-c2n[nH]c3cccc1c23,14.8 µM (active)
10,O=C(NOCC1CC1)c1ccc(F)c(F)c1Nc1ccc(I)cc1Cl,23.5 µM (active)
11,COc1c(O)cc2c(c1O)[C@@H]1O[C@H](CO)[C@@H](O)[C@H](O)[C@H]1OC2=O,inactive
12,COC(=O)[C@H](Cc1ccccc1)NC(=O)[C@@H](N)CC(=O)O (H-Asp-Phe-OMe),inactive
13,COc1cc2nc(N3CCN(C(=O)C4CCCO4)CC3)nc(N)c2cc1OC (stereo not given),inactive
14,C[C@@H](c1ncncc1F)[C@](O)(Cn1cncn1)c1ccc(F)cc1F,inactive
15,CCc1nc(N)nc(N)c1-c1ccc(Cl)cc1,16.6 µM (active)
16,CN(C)[C@@H](CCOc1cccc2ccccc12)c1ccccc1,23.5 µM (active)
17,O=C(NCCO[N+](=O)[O-])c1cccnc1,4.69 µM (active)
18,Cc1nccn1CC1CCc2c(c3ccccc3n2C)C1=O (stereo not given),26.4 µM (active)
19,Cc1ccc(S(=O)(=O)NC(=O)NN2CC3CCCC3C2)cc1 (stereo not given),20.9 µM (active)
20,Nc1ncn([C@H]2C[C@H](O)[C@@H](CO)O2)c(=O)n1,0.418 µM (active)
